Among all 310,000 compounds or so, about 14,000 (4.5%) showed an effect of 50% or more. The effect is printed as a negative number. For the sample, strong results were picked, then their nearest neighbours and some compounds at random.
The molecules below were run against human ether-à-go-go-related gene (hERG) potassium channel (human, UniProt Q12809) (assay: primary screen, population patch clamp on CHO cells stably expressing hERG; higher = less effect of the substance).
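Also: peak tail current of the secondary pulse compared with the same well before compound.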

human ether-à-go-go-related gene (hERG) potassium channel, sequence (Q12809 whole entry, looked up): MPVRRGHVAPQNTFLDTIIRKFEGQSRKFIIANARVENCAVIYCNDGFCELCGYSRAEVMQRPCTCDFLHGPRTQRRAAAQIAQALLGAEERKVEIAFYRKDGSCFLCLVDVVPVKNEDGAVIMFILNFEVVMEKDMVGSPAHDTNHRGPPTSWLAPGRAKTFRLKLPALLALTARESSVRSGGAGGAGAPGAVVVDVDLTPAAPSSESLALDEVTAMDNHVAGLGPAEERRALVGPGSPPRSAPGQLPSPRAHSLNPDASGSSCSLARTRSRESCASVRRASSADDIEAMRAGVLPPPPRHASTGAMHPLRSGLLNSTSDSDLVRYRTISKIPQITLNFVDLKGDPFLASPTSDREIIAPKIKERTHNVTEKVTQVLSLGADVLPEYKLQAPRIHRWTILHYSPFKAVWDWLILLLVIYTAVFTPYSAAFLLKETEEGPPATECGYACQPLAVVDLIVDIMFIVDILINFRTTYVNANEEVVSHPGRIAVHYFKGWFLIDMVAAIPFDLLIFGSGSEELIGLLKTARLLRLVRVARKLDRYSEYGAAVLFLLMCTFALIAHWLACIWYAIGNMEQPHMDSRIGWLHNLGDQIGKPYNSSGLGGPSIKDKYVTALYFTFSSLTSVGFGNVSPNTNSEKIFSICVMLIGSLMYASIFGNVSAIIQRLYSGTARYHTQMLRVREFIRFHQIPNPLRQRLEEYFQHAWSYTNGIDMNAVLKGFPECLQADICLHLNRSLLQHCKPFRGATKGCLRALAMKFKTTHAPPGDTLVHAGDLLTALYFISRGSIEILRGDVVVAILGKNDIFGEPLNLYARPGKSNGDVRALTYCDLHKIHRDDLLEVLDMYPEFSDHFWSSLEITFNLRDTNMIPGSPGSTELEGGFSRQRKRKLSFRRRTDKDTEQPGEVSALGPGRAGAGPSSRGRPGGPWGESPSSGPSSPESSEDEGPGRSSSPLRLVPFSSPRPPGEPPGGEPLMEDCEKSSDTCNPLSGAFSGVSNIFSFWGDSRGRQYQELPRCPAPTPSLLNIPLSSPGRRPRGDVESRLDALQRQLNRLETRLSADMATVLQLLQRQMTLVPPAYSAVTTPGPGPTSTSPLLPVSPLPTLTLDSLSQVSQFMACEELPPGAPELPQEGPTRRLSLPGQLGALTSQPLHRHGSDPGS

Row | SMILES | hERG current change (%, negative = inhibition) at 10uM [%]
1 | O=C(/C=C\Nc1ccc2c(c1)OCO2)c1cccs1 | 17.6
2 | COc1cccc(NC(=O)CSc2nc3c([nH]c4ccccc43)c(=O)n2C)c1 | 16.4
3 | CCOc1ccc(CN2CCC(C(=O)Nc3cccc(-c4ccn[nH]4)c3)CC2)cc1Cl | -62.3
4 | CC(C)(C)c1cc(NC(=O)CSc2nnc(N)s2)n(-c2ccccc2)n1 | -29.1
5 | COc1cccc(CNC(=O)Nc2cccs2)c1 | 11
6 | O=C(C1=C[C@@H](c2coc3ccccc3c2=O)C[C@@H](OCc2ccc(CO)cc2)O1)N1CCN(Cc2ccc3c(c2)OCO3)CC1 | -66.1
7 | O=c1c2ccccc2nc2n1C(CSc1ccccc1)CS2 (stereo not shown) | -19.6
8 | CCc1ccc(S(=O)(=O)Nc2c(C)n(C)n(-c3ccccc3)c2=O)cc1 | -2.47
9 | Cc1ccc(C(=O)N/C(=C\c2cn(S(=O)(=O)N(C)C)c3ccccc23)C(=O)NCCCN2CCOCC2)cc1 | -18.7
10 | O=C(CN1CCN(S(=O)(=O)N2CCCCCC2)CC1)Nc1ccc(Br)cc1 | -74.3
11 | O=S(=O)(N/N=C/c1ccc(F)cc1)c1ccccc1 | 6.88
12 | CCN(CCCNC(=O)C1CCN(S(=O)(=O)CC)CC1)c1cccc(C)c1 | -40.4
13 | Cc1nc(N2CCN(C(=O)c3ccco3)CC2)c2c3c(sc2n1)CC(C)CC3 (stereo not shown) | -63.9
14 | COc1ccc(C(=O)OCCNC(=O)c2c(Cl)nc3ccccn23)cc1.Cl | -6.58
15 | CCN1CCN(c2oc(COc3ccc(-c4ccccc4)cc3)nc2C#N)CC1 | -55.8
16 | CCN(CC)S(=O)(=O)c1cc(C(=O)O)ccc1Cl | 11
17 | O=[N+]([O-])c1ccccc1S(=O)(=O)Nc1ccc(S(=O)(=O)N2CCOCC2)cc1 | 14.7
18 | COc1c(C)cc(C(=O)C2CCCN(Cc3ccccn3)C2)cc1C (stereo not shown) | -16.5
19 | O=C(Nc1ccnn1C1CCN(C/C=C/c2ccccc2)CC1)c1ccccc1Cl | -83.8
20 | COc1ccc(CN(C)CC(=O)Nc2ccc(Cl)cc2F)c(OC)c1.O=C(O)C(=O)O | -16.1
21 | O=C(COc1cccc(F)c1)NNC(=O)Cc1ccc(S(=O)(=O)N2CCOCC2)s1 | -11.9
22 | NC(=O)COC(=O)CC12CC3CC(CC(Br)(C3)C1)C2 | 24.6
23 | COc1ccc(C(=O)NCc2cccnc2)cc1 | -1.7
24 | CC(=O)N(CCc1ccccc1C)Cc1cc2ccc(C)cc2[nH]c1=O | -18.3
25 | COc1cccc(NC(=O)CN(C)C(C)C(=O)Nc2ccc(C#N)cc2)c1 (stereo not shown) | -59.3
26 | CCCCCCCNC(=O)C1(CC2CC(c3ccc(Cl)cc3)=NO2)CCN(C(=O)C2CCCC2)CC1 (stereo not shown) | -55.8
27 | COc1ccc(CN(C)CC(O)COc2ccc(-c3ccccc3)cc2)cc1OC (stereo not shown) | -69.4

Row | SMILES | hERG current change (%, negative = inhibition) at 10uM [%]
28 | COc1ccc(C(=O)NCCc2c[nH]c3ccccc23)cc1S(=O)(=O)N1CCCCC1C (stereo not shown) | -12
29 | Cc1cnc(CN2CCc3c([nH]c4ccccc34)C2CC(C)C)[nH]1 (stereo not shown) | -45.1
30 | O=C(NCC1CCCN(C(=O)c2cccc(C(F)(F)F)c2)C1)c1ccc(F)cc1 (stereo not shown) | -8.13
31 | CC1CN(CC(=O)NCc2ccc(F)cc2)CC(C)O1 (stereo not shown) | 7.79
32 | CC1CCCN(c2c3c(nc4ccccc24)CCCC3)C1 (stereo not shown) | -65.2
33 | O=S(=O)(c1ccc(Oc2ncnc3scc(-c4ccccc4)c23)cc1)N1CCOCC1 | -0.503
34 | CC1(c2nnc(-c3cccc(Cl)c3)o2)CC(c2ccc(F)cc2)=NO1 (stereo not shown) | -8.47
35 | CCOC(=O)C1(Cc2cccc(OC)c2)CCN(Cc2csc(C(C)=O)c2)CC1 | -41.1
36 | CC(=O)N1CN2CN(C(C)=O)CC(C(=O)c3ccccc3)(C2)C1 | 11
37 | Clc1cccc(Cc2ccc(Cl)nn2)c1 | -3.46
38 | CCn1c(SCC(=O)NC(=O)c2ccccc2OC)nc2ccccc21 | -70.8
39 | O=C(NCC1CCCN(C(=O)CN2CCCCC2)C1)c1ccccc1Cl (stereo not shown) | 13
40 | CCOC(=O)c1sc2ncnc(N3CCN(C(=O)OCC)CC3)c2c1C | -53.4
41 | CC(C)CNC(=S)N(CCN(C)C)Cc1cc2cc3c(cc2[nH]c1=O)OCO3 | 0.354
42 | CCCN1C(=O)c2ccccc2NC1c1ccc(C)cc1 (stereo not shown) | -4.35
43 | O=C(Nc1ccc(Cl)c(S(=O)(=O)N2CCOCC2)c1)c1cn2ccccc2n1 | 11.9
44 | Cc1ccc(C)c(Cn2c(=O)c3c(nc4n3CCN4Cc3ccco3)n(C)c2=O)c1 | -3.76
45 | Cc1cc(=O)oc2cc(OCc3cc4c(cc3Cl)OCO4)ccc12 | 8.74
46 | Cc1cc(C)c(C(=O)N2CCCC(CNC(=O)C3(c4ccc(Cl)cc4)CC3)C2)c(=O)[nH]1 (stereo not shown) | 6.58
47 | O=C(c1ccc(Cn2c(=O)[nH]c3ccccc3c2=O)cc1)N1CCN(c2ccc(F)cc2)CC1 | -15.5
48 | CN(C)S(=O)(=O)c1cccc(NC(=O)COc2ccc3ccccc3c2)c1 | -7.08
49 | CCC(C)c1ccc(NC(=S)NC2CCN(Cc3ccccc3)CC2)cc1 (stereo not shown) | -61.8
50 | Cc1cc(N2CCCCCC2)nc2ccccc12.O=C(O)C(=O)O | -56.1
51 | OC1(c2ccccc2F)CCN(Cc2nnnn2CCc2ccccc2)CC1 | 30.9
52 | CC(OC(=O)/C=C/c1ccc(Br)cc1)C(=O)N1CCOCC1 (stereo not shown) | -10.8
53 | COc1ccc(S(=O)(=O)N2CCOCC2)cc1NC(=O)COc1ncnc2ccccc12 | 6.62
54 | CCOc1ccc(CN2CCN(Cc3cnc(N4CCOCC4)s3)CC2CCO)cc1 (stereo not shown) | -39.8

Row | SMILES | hERG current change (%, negative = inhibition) at 10uM [%]
55 | Cc1ccc(NC(=O)/C(=C/c2ccc([N+](=O)[O-])cc2)NC(=O)c2ccccc2)cc1 | -12
56 | CC[C@@H]1CC=C[C@H]2[C@H]1C(=O)N(Cc1ccccc1)[C@H]2c1ccc(OC)c(Cl)c1 | 10.6
57 | CCOc1ncccc1C(=O)NC(C)CCc1ccccc1 (stereo not shown) | -6.92
58 | Cc1ccc(CN2C3=NCCN3c3ccccc32)cc1.Cl | -68.3
59 | Cc1ccc(CC(=O)N2CCN(c3ccc([N+](=O)[O-])cc3)CC2)cc1 | -62.1
60 | CCCCCCC1CC(C)(C(=O)C[NH2+]c2nncs2)OC1=O.[Br-] (stereo not shown) | -66.3
61 | O=C(CN1C(=O)CSc2ccccc21)NC1CCCC1 | 0.766
62 | CNCCOc1ccc(Cl)c(Cl)c1.O=C(O)C(=O)O | 12.8
63 | CCOc1ccc(S(=O)(=O)N(C)c2ccc(OCC(=O)NCc3cccnc3)cc2)cc1 | -21.5
64 | COC(=O)[C@H](C)NC(=O)NCc1ccccc1 | 1.58
65 | COc1ccc(F)cc1C(=O)C1CCCN(C(=O)CSc2ccccn2)C1 (stereo not shown) | -7.26
66 | CC1(C)CC2CC(C)(CN2C(=O)C23CCC(C)(C(=O)C2)C3(C)C)C1 (stereo not shown) | -4.28
67 | C[n+]1ccn(CC(=O)c2ccc(Cl)cc2)c1.[Br-] | -3.61
68 | Cl.O=C(CCN1CCC(c2ccccc2)C1)c1ccc2c(c1)OCCO2 (stereo not shown) | -56
69 | CN(c1ccc(OCC(=O)NCc2cccnc2)cc1)S(=O)(=O)c1ccc(Cl)cc1 | -58.4
70 | O=S(=O)(c1ccc(F)cc1)c1nc(-c2ccccc2F)oc1N1CCCCC1 | -20
71 | Cl.Oc1ccc(Nc2nc(N3CCCC3)c3ccccc3n2)cc1 | -70.2
72 | Cc1cc(N/N=C/c2ccc([N+](=O)[O-])o2)nc2ccccc12 | 1.15
73 | Cc1cc(C)nc(SCc2nnc(SCC(N)=O)o2)n1 | 15.7
74 | Cn1c2ccccc2c(=O)c2ccc(C#CC3(O)CCCCC3)cc21 | 1.63
75 | O=C(CC(Nc1cccc(Cl)c1Cl)C(=O)OCC(=O)c1cccs1)c1ccccc1 (stereo not shown) | -5.59
76 | COc1ccc(NC(=O)CNc2cc(S(=O)(=O)N3CCOCC3)ccc2NCC2CCCO2)cc1 (stereo not shown) | -18.3
77 | COc1cccc(CN2CCCC(C(=O)N3CCCCC3)C2)c1.O=C(O)C(=O)O (stereo not shown) | 5.13
78 | O=C(CCNS(=O)(=O)c1ccccc1)Nc1ccccc1 | 17.8
79 | CCC(C)(C(=O)NC1CCCCC1)N(C)C(=O)c1ccccn1 (stereo not shown) | 2.9

— paper PMC4336329 (PLoS ONE, 2015)
